High-throughput results from PubChem.
NOMO-1 viab: STK33 inhibitor candidate reducing NOMO-1 cell viability; 7.5% of 37,000 active; NOMO-1 AML viability, CellTiter-Glo luminescence, 72 h; AID 2330; inhibition, % (no concentration beside the values); in the data active = inhibition above about 80%; inconclusive = no clear call, values can overlap the other calls
MITF inhib: blocks MITF activity | TRPM1 promoter luciferase, luminescence, 24 h | inhibition, % (no concentration beside the values) | 0.28% of 37,000 active; in the data active = inhibition above about 85%; inconclusive = no clear call, values can overlap the other calls; inactive = below about 68%;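 note: human melanocyte line stably carrying TRPM1 promoter luciferase reporter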
Hedgehog inh: blocks Sonic Hedgehog signaling; Shh-LIGHT2 Gli-luciferase reporter, 30 h; inhibition, % (concentration not given with the values); 2.1% of 22,000 active; AID 2313;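 active = mean inhibition across valid replicates above about 65%, limit read from the data; inconclusive = mean under the limit, yet half or more replicates past it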;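 note: pathway switched on by Shh-conditioned medium diluted 1 in 25 in low serum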
Of the large screens only hits and unclear results are named; the others gave an inactive call. Compounds with a hit are over-represented: about 8.1% of the library has one in this group of screens.

O=C(CCSc1nc2ccccc2s1)Nc1ccccc1Cl	MITF inhib 86 (no result: Hedgehog inh)
O=C(CCCCc1ccc(O)cc1)CCc1ccc(O)cc1	NOMO-1 viab 104
C[C@@H]1CN([C@@H](C)CO)C(=O)Cc2cc(NC(=O)CCCCCC(=O)Nc3ccccc3N)ccc2O[C@@H]1CN(C)CC1CCCCC1	NOMO-1 viab 136 (no result: Hedgehog inh)
CC(=O)c1ccc(NC(=O)CSc2nc3cc(C)c(C)cc3[nH]2)cc1	none (no result: Hedgehog inh)
COc1ccc2c(c1)C(C)CC(C)(C)N2C(=O)CSc1nc2ccccc2[nH]1 (centres undefined)	none (no result: Hedgehog inh)
CS(=O)(=O)CCC(C(=O)N1CCCCC1)N1C(=O)c2cc(Cl)c(Cl)cc2C1=O (centres undefined)	none (no result: Hedgehog inh)
Cc1ccc(S(=O)(=O)Nc2cccc3c2O[C@H](CN(C)Cc2ccc(Cl)c(Cl)c2)[C@@H](C)CN([C@@H](C)CO)C3=O)cc1	none
C[C@H](CO)N1C[C@H](C)[C@H](CN(C)Cc2ccc(C(=O)Nc3ccccc3N)cc2)Oc2ccc(NC(=O)NC3CCCCC3)cc2C1=O	NOMO-1 viab 97.8 (no result: Hedgehog inh)
CC(=O)c1cccc(NC(=O)CSc2nc3ccc([N+](=O)[O-])cc3s2)c1	none (no result: Hedgehog inh)
O=C1C(=O)N(CCCn2ccnc2)C(c2cccs2)C1C(=O)c1cc2ccccc2o1 (centres undefined)	none (no result: Hedgehog inh)
C[C@@H]1CN([C@@H](C)CO)C(=O)c2cccc(NC(=O)Nc3ccc4c(c3)OCO4)c2O[C@H]1CN(C)C(=O)Nc1ccc2c(c1)OCO2	none
C[C@@H]1CN([C@H](C)CO)C(=O)c2cccc(NC(=O)Nc3ccc(F)cc3)c2O[C@H]1CN(C)Cc1ccc2c(c1)OCO2	NOMO-1 viab 96.7
C=C1C(=O)O[C@H]2[C@H]1[C@@H](OC(=O)/C(C)=C\C)C(OC(C)=O)/C(C(=O)OC)=C\CC[C@@]1(C)O[C@H]21 (some centres undefined)	NOMO-1 viab 108.5
C[C@H](CO)N1C[C@H](C)[C@H](CN(C)Cc2ccc(-c3ccccc3)cc2)Oc2ccc(NS(=O)(=O)c3cccs3)cc2C1=O	none
CCc1c(O)nc(SCC(=O)Nc2ccc(Cl)cc2Cl)n(-c2ccccc2)c1=O	none (no result: Hedgehog inh)
N=c1ccccn1CC(O)c1ccccc1 (centres undefined)	none
C[C@@H]1CN([C@H](C)CO)C(=O)Cc2cc(NC(=O)Cc3ccccc3)ccc2O[C@@H]1CN(C)Cc1ccc(C(F)(F)F)cc1	none (no result: Hedgehog inh)
C[C@H](CO)N1C[C@H](C)[C@@H](CN(C)CC2CCCCC2)Oc2ccc(NC(=O)CCCCCC(=O)Nc3ccccc3N)cc2C1=O	none (no result: Hedgehog inh)
CC(C(=O)Nc1cc(Cl)ccc1Oc1ccccc1)N(c1ccccc1)S(C)(=O)=O (centres undefined)	none (no result: Hedgehog inh)
CC(C)(C)NC(=O)CSc1nnc(-c2ccco2)n1-c1ccccc1	none (no result: Hedgehog inh)
C[C@H]1CN([C@@H](C)CO)C(=O)Cc2cc(NS(=O)(=O)c3cccs3)ccc2O[C@H]1CN(C)Cc1ccc(-c2ccccc2)cc1	NOMO-1 viab 115
C[C@@H]1CN([C@H](C)CO)C(=O)c2cccc(NC(=O)Nc3ccc(C(F)(F)F)cc3)c2O[C@H]1CN(C)Cc1ccc(Cl)c(Cl)c1	NOMO-1 viab 104
COC(=O)c1cc(Br)ccc1NC(=O)COc1ccc(C(C)(C)C)cc1	none (no result: Hedgehog inh)
Cc1cccc(NC(c2ccccc2[N+](=O)[O-])c2ccc3ccc(C)nc3c2O)n1 (centres undefined)	NOMO-1 viab 121.0 (no result: Hedgehog inh)
C[C@@H]1CN([C@H](C)CO)C(=O)Cc2cc(NC(=O)Nc3ccc(C(F)(F)F)cc3)ccc2O[C@@H]1CN(C)C(=O)Nc1ccc(F)cc1	none (no result: Hedgehog inh)
CC(C)NC(=O)Nc1ccc2c(c1)C(=O)N([C@H](C)CO)C[C@H](C)[C@H](CN(C)Cc1ccc(C(F)(F)F)cc1)OCCCC[C@@H](C)O2	none (no result: Hedgehog inh)
CC(C)NC(=O)Nc1cccc2c1O[C@H](CN(C)C(=O)Nc1ccc(C(F)(F)F)cc1)[C@H](C)CN([C@@H](C)CO)C2=O	none
CCc1ccccc1NC(=O)CSc1nc2ccc(C(=O)c3ccccc3)cc2[nH]1	none (no result: Hedgehog inh)
C[C@@H]1CN([C@@H](C)CO)C(=O)c2cccc(NC(=O)Nc3ccc(F)cc3)c2O[C@H]1CN(C)Cc1ccc(C(=O)Nc2ccccc2N)cc1	NOMO-1 viab 125 (no result: Hedgehog inh)
N#Cc1ccccc1CSc1nnc(CN2CCOCC2)n1-c1ccccc1	none (no result: Hedgehog inh)
C[C@H]1CN([C@@H](C)CO)C(=O)c2cc(NS(=O)(=O)c3cn(C)cn3)ccc2O[C@@H]1CN(C)Cc1ccc(C(=O)O)cc1	none
COc1ccc(C(=O)NCCCSc2nc(C(C)(C)C)cc(C(F)(F)F)n2)cc1	none (no result: Hedgehog inh)
CC(=O)C1C(=O)C2C3c4c[nH]c5cccc(c45)CC3C(C)(C)N2C1=O (centres undefined)	none
O=C(/C=C/Sc1ccccn1)c1ccccc1	NOMO-1 viab 114, Hedgehog inh inconclusive
O=C1Oc2cc(O)cc(O)c2[C@@H](c2ccc(O)cc2)[C@H]1[C@H]1C(=O)Oc2cc(O)cc(O)c2[C@H]1c1ccc(O)cc1	none
C[C@H]1CN([C@@H](C)CO)C(=O)c2cccc(NC(=O)NC3CCCCC3)c2O[C@H]1CN(C)Cc1ccc(C(=O)Nc2ccccc2N)cc1	NOMO-1 viab 129 (no result: Hedgehog inh)
C[C@@H]1CN([C@H](C)CO)C(=O)Cc2cc(NC(=O)c3ccncc3)ccc2O[C@H]1CN(C)S(=O)(=O)c1ccccc1	none
C[C@H](CO)N1C[C@H](C)[C@H](CN(C)Cc2ccc(-c3ccccc3)cc2)Oc2ccc(NC(=O)Cc3cn(C)c4ccccc34)cc2C1=O	NOMO-1 viab 85 (no result: Hedgehog inh)
CCN(CC)C(=S)Oc1ccccc1C(=O)Nc1ccc(Cl)c(Cl)c1	none
C[C@@H]1CN([C@H](C)CO)C(=O)c2cccc(NC(=O)CCCCCC(=O)Nc3ccccc3N)c2O[C@H]1CN(C)Cc1ccc(-c2ccccc2)cc1	NOMO-1 viab 125.7 (no result: Hedgehog inh)
C[C@@H]1CN([C@@H](C)CO)C(=O)c2cccc(NC(=O)C3CCCCC3)c2O[C@@H]1CN(C)Cc1ccc(C(=O)Nc2ccccc2N)cc1	NOMO-1 viab 126.6 (no result: Hedgehog inh)
CSc1sc(C(=O)NN)cc1-c1nc(C)cs1	none
C[C@@H]1CN([C@@H](C)CO)C(=O)c2cccc(NC(=O)c3nc4ccccc4s3)c2O[C@H]1CN(C)Cc1ccc(C(F)(F)F)cc1	NOMO-1 viab inconclusive
Cc1cc(NS(=O)(=O)c2ccc(NC(=O)c3csc4ccccc34)cc2)no1	none (no result: Hedgehog inh)
C[C@H](CO)N1C[C@H](C)[C@@H](CN(C)Cc2ccc(C(F)(F)F)cc2)Oc2c(NC(=O)Nc3ccc(F)cc3)cccc2C1=O	NOMO-1 viab 113
O=C(COc1cccc(NC(=O)c2ccccc2Cl)c1)c1ccc(F)cc1	none (no result: Hedgehog inh)
CN(C)CCNc1nc2c(c(=O)n(C)c(=O)n2C)n1Cc1c(F)cccc1Cl	none (no result: Hedgehog inh)
C[C@@H]1CCCCO[C@@H](CN(C)Cc2ccc(C(=O)Nc3ccccc3N)cc2)[C@@H](C)CN([C@H](C)CO)C(=O)c2cc(NS(=O)(=O)c3ccc(F)cc3)ccc2O1	NOMO-1 viab 141 (no result: Hedgehog inh)
COc1cc(OC)cc(-c2nnc(SCC(=O)NC3CC4CCC3C4)o2)c1 (centres undefined)	none (no result: Hedgehog inh)
C[C@H](CO)N1C[C@H](C)[C@H](CN(C)Cc2ccc(C(=O)Nc3ccccc3N)cc2)Oc2ccc(NC(=O)Cn3cnnn3)cc2CC1=O	NOMO-1 viab 97 (no result: Hedgehog inh)
